Laboratory results as given in PubChem BioAssay (NCATS).
Several values for one entry are separate records, joined by “and”; a condition that tells them apart may be missing. Identical values can stand only once. Records with an inconclusive call do not appear. Entries that show only a call come without a potency. A structure can be active in one record and inactive in another. Activity calls are given as the source filed them. Unless noted, calls follow the shape of the dose curve; as a rule, active = well fitted curve in the direction sought with a large enough effect; inconclusive = small, poorly fitted or top-dose-only effect, or another doubt; inactive = no such curve, though single readings can be large; an effect the other way counts as inactive or inconclusive.

Columns and labels:
[1] = qHTS for Inhibitors of Plasmodium falciparum (DD2) proliferation (AID 504314);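 also: parasite DNA measured by SYBR Green fluorescence after red cell lysis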; conditions: P. falciparum Dd2 in erythrocytes, SYBR Green growth, 72 h; series mostly up to 6.11 µM
Method in brief: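 Erythrocytes infected with P. falciparum (0.3% parasitemia, 2.5% hematocrit final) were incubated with compounds for 72 h at 37C, 5% CO2. Parasite DNA was detected by SYBR Green I fluorescence after saponin/Triton lysis, normalized to artemisinin (0.29 uM) and DMSO controls.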

[2] = qHTS for Inhibitors of Plasmodium falciparum (GB4) proliferation (AID 504315); also: nearly all actives have a fitted effect of over 50% in size; also: potency is read from the fitted curve at half-maximal effect; conditions: P. falciparum GB4 in erythrocytes, SYBR Green DNA, 72 h; series mostly up to 6.7 µM
Method in brief: (§1)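 Erythrocytes infected with P. falciparum line (0.3% parasitemia, 2.5% hematocrit final) incubated with compounds 72 h at 37 °C, 5% CO2; SYBR Green lysis buffer added, fluorescence read next day. Normalized to 0.29 uM artemisinin and DMSO.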

[3] = qHTS for Inhibitors of Plasmodium falciparum (7G8) proliferation (AID 504316); also: nearly all actives have a fitted effect of over 65% in size; also: potency is read from the fitted curve at half-maximal effect; conditions: P. falciparum 7G8 in erythrocytes, SYBR Green DNA, 72 h; series mostly up to 6.7 µM
Method in brief: as §1

[4] = qHTS for Inhibitors of Plasmodium falciparum (HB3) proliferation (AID 504318); also: nearly all actives have a fitted effect of over 60% in size; also: potency is read from the fitted curve at half-maximal effect; conditions: P. falciparum HB3 in erythrocytes, SYBR Green DNA, 72 h; series mostly up to 7.21 µM
Method in brief: as §1

[5] = qHTS for Inhibitors of Plasmodium falciparum (CP250) proliferation (AID 504320); conditions: P. falciparum CP250 in erythrocytes, SYBR Green DNA, 72 h; series mostly up to 6.7 µM
Method in brief: as §1

[6] = molecular target: Atrial natriuretic peptide receptor 1 (Homo sapiens) (UniProt P16066); experiment: Natriuretic polypeptide receptor (hNpr1) antagonism - Pilot CMLD screen (AID 1347052; calls by dose curve;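 also: cGMP level read as GloSensor luciferase luminescence after agonist stimulation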; also: potency is read from the fitted curve at half-maximal effect); conditions: HEK293 hNpr1 GloSensor cGMP luminescence, ANP-stimulated; series mostly up to 9.22 µM
Chain of Atrial natriuretic peptide receptor 1 (Homo sapiens) (P16066 whole entry, looked up): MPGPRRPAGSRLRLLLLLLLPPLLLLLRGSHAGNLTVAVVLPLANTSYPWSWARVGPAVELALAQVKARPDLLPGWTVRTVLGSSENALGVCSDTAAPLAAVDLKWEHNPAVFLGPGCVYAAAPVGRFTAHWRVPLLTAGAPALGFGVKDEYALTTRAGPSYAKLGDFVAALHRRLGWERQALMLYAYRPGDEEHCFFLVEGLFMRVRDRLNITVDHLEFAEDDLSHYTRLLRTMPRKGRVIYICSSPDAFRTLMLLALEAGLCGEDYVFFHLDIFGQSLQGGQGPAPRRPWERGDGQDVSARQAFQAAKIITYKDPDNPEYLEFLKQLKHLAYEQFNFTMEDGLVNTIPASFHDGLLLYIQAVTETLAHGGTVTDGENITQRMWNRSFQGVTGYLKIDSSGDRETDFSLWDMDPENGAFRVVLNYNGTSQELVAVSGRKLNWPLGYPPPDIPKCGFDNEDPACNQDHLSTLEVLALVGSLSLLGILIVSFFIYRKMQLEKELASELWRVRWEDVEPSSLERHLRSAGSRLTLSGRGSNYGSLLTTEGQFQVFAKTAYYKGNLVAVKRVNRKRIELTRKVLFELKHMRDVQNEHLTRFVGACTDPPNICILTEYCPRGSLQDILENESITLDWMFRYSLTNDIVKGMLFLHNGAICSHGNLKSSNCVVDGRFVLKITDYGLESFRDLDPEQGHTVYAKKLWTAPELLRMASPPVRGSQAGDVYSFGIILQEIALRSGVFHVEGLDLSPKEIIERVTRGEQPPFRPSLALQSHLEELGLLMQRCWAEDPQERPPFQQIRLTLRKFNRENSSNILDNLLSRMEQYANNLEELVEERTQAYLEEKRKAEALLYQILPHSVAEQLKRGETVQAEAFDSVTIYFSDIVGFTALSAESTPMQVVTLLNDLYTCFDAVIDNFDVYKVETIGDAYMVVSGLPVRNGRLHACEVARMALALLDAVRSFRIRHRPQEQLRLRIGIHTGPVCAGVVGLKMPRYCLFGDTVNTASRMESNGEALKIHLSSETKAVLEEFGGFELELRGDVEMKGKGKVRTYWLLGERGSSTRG

SMILES | Potency [1] | Potency [2] | Potency [3] | Potency [4] | Potency [5] | Potency [6] | activity, negative = inhibition [1]
COC(=O)N[C@H](CC(C)=O)c1ccc2c(c1)OCO2 | inactive | inactive | inactive | inactive | inactive | inactive | 
CC(C)[C@@H](OCc1ccccc1)[C@H](C)C=NO[C@H](C)c1cn([C@H](CO)Cc2ccccc2)nn1 | inactive | inactive | inactive | inactive | inactive | inactive | 
C#CCCCON=C1C[C@@H](O)[C@H](O)[C@H]2[C@@H]3C(=O)N(c4ccc(F)cc4F)C(=O)[C@@H]3CC[C@@H]12 | inactive | inactive | inactive | inactive |  | 0.422 µM (active) | 
COCCN1C(=O)C2=C(C1=O)C1N(C)c3ccccc3[C@@]13C[C@@H](CO)N(C(C)=O)C3=N2 (stereo not given in full) | inactive | inactive | inactive | inactive | inactive | inactive | 
CCOC(=O)CN1C(=O)NC(CCc2ccccc2)C(C(C)=O)=C1C (stereo not given) | inactive | inactive | inactive | inactive | inactive | inactive | 
COC(=O)[C@H](COC(C)(C)C)NC(=O)O[C@@H]1C(=O)c2cc(Br)ccc2O[C@H]1c1ccc2c(c1)OCO2 | inactive | inactive | inactive | inactive |  | inactive | 
O=P1(O)Oc2c(c(-c3ccccc3)cc3ccccc23)-c2c(-c3ccccc3)cc3ccccc3c2O1 | inactive | inactive | inactive | inactive | inactive | inactive | 
CCCC[C@@H]1CN2[C@@H](CC[C@H](C)[C@@H]2c2ccc(Br)cc2)C(=O)O1 | inactive | inactive | inactive | inactive |  | inactive | 
CCN1C(=NCc2cc(OC)c(OC)c(OC)c2)N[C@@H](c2ccccc2)[C@H](C(=O)OC)[C@H]1C | inactive | inactive | inactive | inactive | inactive | inactive | 
Cc1cc(C)cc(CO[C@H]2C=C[C@@H](c3ccccc3)O[C@H]2CO)c1 | inactive | inactive | inactive | inactive | inactive | inactive | 
CC(C)=NOCc1ccc(-c2cn([C@@H]3COC[C@@H]3O)nn2)cc1 | inactive | inactive | inactive | inactive |  | inactive | 
C=CCN1c2ccccc2[C@]23C[C@@H](C(=O)OC)N(C(=O)OCC)C2=NC(C(=O)OC)=C(C(=O)OC)[C@H]13 | inactive | inactive | inactive | inactive |  | inactive | 
O=C(c1ccccc1)[C@@H]1O[C@@H]1c1ccccc1 | inactive | inactive | inactive | inactive |  | inactive | 
CCN1C(=O)N(C)C(c2ccccc2)C(C(C)=O)=C1C (stereo not given) | inactive | inactive | inactive | inactive | inactive | inactive | 
CCOC(=O)OC[C@H]1O[C@H](c2cc(C)cc(C)c2)C=C[C@H]1OC(=O)OCC | inactive | inactive | inactive | inactive |  | inactive | 
OC[C@@H](O)[C@@H](O)CCc1ccccc1 | inactive | inactive | inactive | inactive | inactive | inactive | 
COC(=O)C1=C(C(=O)OC)[C@@H]2Nc3ccccc3[C@@]23C[C@@H](C(=O)OC)N(C(=O)NCCBr)C3=N1 | inactive | inactive | 1.9 µM (active) | inactive | inactive | inactive | 
COCC=CC1=CC2=CC(=O)C(C)(OC(=O)c3cnc4ccccc4n3)C(=O)C2=CN1Cc1ccc(OC)cc1 (stereo not given) | inactive | inactive | inactive | inactive |  | inactive | 
CCCCc1cc2c(cn1)=C(OC(=O)C1CCCC1)C(C)(OC(=O)CC)C(=O)C=2 (stereo not given) |  | 1.9 µM (active) | 1.51 µM (active) and 1.69 µM (active) | inactive |  | inactive | 0.367% [at 1.12 µM] (inactive)
CCN1C(=O)[C@@H]2[C@H]3[C@H](O)[C@H](O)CC(=NOC[C@@H](C)[C@H](OCc4ccccc4)C(C)C)[C@@H]3CC[C@H]2C1=O | inactive | inactive | inactive | inactive | inactive | inactive | 
COC(=O)N[C@H](C(C(=O)OC)=C(C)NCc1ccccc1)c1cccs1 | inactive | inactive | inactive | inactive | inactive | inactive | 
COc1ccc2ccccc2c1-c1c(OC)ccc2ccccc12 | inactive | inactive | inactive | inactive | inactive | inactive | 
C[C@H](ON=C1[C@H]2CCn3c(=O)n(-c4ccccc4)c(=O)n3[C@@H]2[C@H](O)[C@@H]2O[C@H]12)c1cn([C@H](CO)Cc2ccccc2)nn1 | inactive | inactive | inactive | inactive | inactive | inactive | 
COC(=O)[C@H](Cc1ccccc1)NC(=O)O[C@@H]1C(=O)c2cc(OC)ccc2O[C@H]1c1ccc(OC)c(Br)c1 | inactive | inactive | inactive | inactive | inactive | inactive | 
COC(=O)C(C(C)=O)C1c2ccccc2C=C(C)N1C(=O)OC (stereo not given) |  | inactive | inactive | inactive | inactive | inactive | -3.36% [at 1.12 µM] (inactive)

SMILES | Potency [1] | Potency [2] | Potency [3] | Potency [4] | Potency [5] | Potency [6] | activity, negative = inhibition [1]
CCCC[C@H]1CN2[C@H](c3ccc(Br)cc3)[C@H](C)CC[C@H]2C(=O)O1 | inactive | inactive | inactive | inactive | inactive | inactive | 
CC=COC(=O)N[C@@H](c1ccccc1)[C@]1(C(=O)OCC)CCCC1=O | inactive | inactive | inactive | inactive | inactive | inactive | 
CC(=O)OC[C@H]1O[C@H](CC=NOC[C@@H](O)COCc2ccco2)C=C[C@H]1OC(C)=O | inactive | inactive | inactive | inactive | inactive | inactive | 
Cc1cc2c(c(=O)o1)[C@H]1O[C@](c3ccsc3)(Cc3cc(C#N)ccc31)O2 | inactive | inactive | inactive | inactive | inactive | inactive | 
CCCCC1=CC2=C(c3ccco3)C(=O)C(C)(OC(=O)c3ccc(OC)cc3)C(=O)C2=CN1Cc1ccc2c(c1)OCO2 (stereo not given) |  | inactive | inactive | inactive | inactive | inactive | 4.29% [at 1.12 µM] (inactive)
C=C(C[C@]1(C(=O)OC)C[C@]2(CC=C(C)C)C(=O)C(C(=O)CC(C)C)=C(O)[C@@](CC=C(C)C)(C1)C2=O)C(=O)OC | inactive | inactive | inactive | inactive | inactive | inactive | 
CCOC(=O)CN1C(=O)N[C@@H](CCc2ccccc2)[C@H](C(=O)OC)[C@H]1C | inactive | inactive | inactive | inactive | inactive | inactive | 
CCOC(=O)N1C2=NC(C(=O)OC)=C(C(=O)OC)[C@@H]3Nc4ccccc4[C@]23C[C@H]1C(=O)OC |  | 1.9 µM (active) and inactive | inactive | inactive | inactive | inactive | -0.255% [at 1.12 µM] (inactive)
C=CCNC(=O)N1C2=NC(C(=O)OC)=C(C(=O)OC)[C@@H]3N(C)c4ccccc4[C@]23C[C@H]1CO | inactive | inactive and 1.9 µM (active) | inactive and 1.69 µM (active) | inactive and 2.94 µM (active) | inactive | inactive | 
CC(=O)OC[C@H]1O[C@H](CC=NO[C@@H](C)c2cn([C@H](CO)Cc3ccccc3)nn2)C=C[C@@H]1OC(C)=O | inactive | inactive | inactive | inactive | inactive | inactive | 
COC(=O)C1=C(C(=O)OC)[C@@H]2N(C)c3ccccc3[C@@]23C[C@@H](C(=O)OC)N(C(=O)c2ccco2)C3=N1 | inactive | inactive | inactive | inactive | inactive | inactive | 
COC(=O)N[C@@H](c1ccc2ccccc2c1)C(C(C)=O)C(=O)OC (stereo not given in full) | inactive | inactive | inactive | inactive | inactive | inactive | 
COc1ccc(-c2nc(-c3ccccc3)oc2Nc2c(C)cccc2C)cc1 | inactive | inactive | inactive | inactive | inactive | inactive | 
COC(=O)N[C@@H](c1ccccc1)[C@]1(C(C)=O)CCCC1=O | inactive | inactive | inactive | inactive | inactive | inactive | 
CCOC(=O)CCN1C(=O)[C@@H]2[C@H]3[C@H](O)[C@H](O)CC(=NO[C@@H]4O[C@H](COC(C)=O)[C@@H](OC(C)=O)[C@H](OC(C)=O)[C@@H]4OC(C)=O)[C@H]3CC[C@H]2C1=O | inactive | inactive | inactive | inactive | inactive | inactive | 
O=C1[C@@H]2[C@H]3[C@H](O)[C@H](O)CC(=NOC[C@@H](O)COCc4ccco4)[C@H]3CC[C@H]2C(=O)N1c1ccc(F)cc1F | inactive | inactive | inactive | inactive | inactive | inactive | 
CC1=CC[C@@H](COc2ccccc2)O[C@@]2(C1)C(=O)Nc1cccc(Br)c12 | inactive | inactive | inactive | inactive | inactive | inactive | 
C(=Cc1nc(-c2ccccc2)oc1Nc1ccc2ccccc2c1)c1ccccc1 | inactive | inactive | inactive | inactive | inactive | inactive | 
COC(=O)CCCC1=CC2=CC(=O)C(C)(OC(=O)c3cccs3)C(=O)C2=CN1CCc1ccccn1 (stereo not given) | inactive | inactive | inactive | inactive | inactive | inactive | 
C=C(C)CCCN1C=C(C(C)=O)C(c2ccccc2)NC1=O (stereo not given) | inactive | inactive | inactive | inactive | inactive | inactive | 
O=C1CCC=C1C(O)CCc1ccccc1 (stereo not given) | inactive | inactive | inactive | inactive | inactive | inactive | 
COCCN1C(=O)C2=C(C1=O)C1N(C)c3ccccc3[C@@]13C[C@@H](CO)N(C(=O)CCC(=O)OC)C3=N2 (stereo not given in full) | inactive | inactive | inactive | inactive | inactive | inactive | 
COC(=O)CC=C1c2ccccc2[C@@H](NC(=O)OC)[C@@H]1C | inactive | inactive | inactive | inactive | inactive | inactive | 
CCN1C(=NCc2cc(OC)c(OC)c(OC)c2)NC(c2ccccc2)C(C(=O)OC)=C1C (stereo not given) | inactive | inactive | inactive | inactive | inactive | inactive | 
